This is one part of the list. No count for the full screen is at hand.
Molecular target: furin, P09958
Assay: furin cleavage Z-score vs untreated control; higher = more cleavage, active = 3.5 or more, inactive = 1 or less, 8 variable residues between constant flanks
Summary of the method: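 The cleavage Z-score is the log read count relative to furin-free reactions, lowess-adjusted and scaled by median absolute deviation. Counts came from sequencing DNA released from bead-bound 8-mer peptide–cDNA fusions after digestion with purified furin for 7.5, 15 or 30 min.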
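Note: purified furin at 1:10 enzyme:substrate in 50 mM HEPES pH 7.5.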

furin, P09958, sequence (P09958 whole entry): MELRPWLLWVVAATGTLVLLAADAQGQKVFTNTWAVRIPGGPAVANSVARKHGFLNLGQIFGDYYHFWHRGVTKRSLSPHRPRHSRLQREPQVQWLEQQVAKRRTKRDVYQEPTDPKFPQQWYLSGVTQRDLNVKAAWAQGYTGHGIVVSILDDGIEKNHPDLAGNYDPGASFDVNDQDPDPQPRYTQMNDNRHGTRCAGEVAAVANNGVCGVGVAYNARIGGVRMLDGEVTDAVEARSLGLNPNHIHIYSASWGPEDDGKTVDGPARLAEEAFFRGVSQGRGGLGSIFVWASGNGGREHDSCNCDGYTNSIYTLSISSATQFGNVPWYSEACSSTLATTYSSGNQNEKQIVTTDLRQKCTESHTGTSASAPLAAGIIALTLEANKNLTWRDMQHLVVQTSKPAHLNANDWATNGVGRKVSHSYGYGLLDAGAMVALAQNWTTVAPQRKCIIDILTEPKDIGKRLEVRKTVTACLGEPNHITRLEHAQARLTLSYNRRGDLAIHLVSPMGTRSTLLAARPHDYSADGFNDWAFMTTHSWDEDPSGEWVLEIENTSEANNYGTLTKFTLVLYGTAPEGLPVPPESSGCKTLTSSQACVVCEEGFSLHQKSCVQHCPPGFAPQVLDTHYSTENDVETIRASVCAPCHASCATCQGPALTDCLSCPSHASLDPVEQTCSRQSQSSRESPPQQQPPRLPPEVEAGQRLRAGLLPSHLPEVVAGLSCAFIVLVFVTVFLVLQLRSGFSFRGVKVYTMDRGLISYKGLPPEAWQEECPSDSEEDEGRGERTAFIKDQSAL

Which results are given for CALRKLGVPPAGNASASA [HC1615]?
furin cleavage Z-score (7.5 min): 0.313 (inactive); furin cleavage Z-score (15 min): 0.845 (inactive); furin cleavage Z-score (30 min): 0.629 (inactive)

Which “furin cleavage Z-score” value (7.5 min) does the source give for CAGLKRSVSRAGNASASA [FS-2477] here?
Its value is -0.266 (inactive).

And the “furin cleavage Z-score” value (15 min)?
Its value is -1.67 (inactive).

What about the “furin cleavage Z-score” value (30 min) of the same sequence?
The value was 0.712 (inactive).

How did the “furin cleavage Z-score” value (7.5 min) turn out when CAPKSPPVPPAGNASASA [HC1320] was run?
Its value is -0.644 (inactive).

What about the “furin cleavage Z-score” value (15 min) of the same sequence?
The value was 0.94 (inactive).

What about the “furin cleavage Z-score” value (30 min) of the same sequence?
Its value is -0.0681 (inactive).

What does the source list for CAKIKRSVSPAGNASASA [FS-2247]?
furin cleavage Z-score (7.5 min): 4.13 (active); furin cleavage Z-score (15 min): 3.63 (active); furin cleavage Z-score (30 min): 4.32 (active)

What does the source list for CAKAKRSVPPAGNASASA [FS-2540]?
furin cleavage Z-score (7.5 min): 9.65 (active); furin cleavage Z-score (15 min): 9.24 (active); furin cleavage Z-score (30 min): 7.46 (active)

With CAQNVQLINTAGNASASA [HC365] as the sequence, how does the “furin cleavage Z-score” value (7.5 min) read?
Its value is -0.00687 (inactive).

And the “furin cleavage Z-score” value (15 min)?
Its value is 0.24 (inactive).

And the “furin cleavage Z-score” value (30 min)?
Its value is 0.289 (inactive).

For CAEVPCHRPSAGNASASA [HC2312], which “furin cleavage Z-score” value (7.5 min) is on record?
Its value is 0.893 (inactive).

What about the “furin cleavage Z-score” value (15 min) of the same sequence?
Its value is 0.385 (inactive).

What about the “furin cleavage Z-score” value (30 min) of the same sequence?
The value was 0.669 (inactive).

With CAALCRHRRLAGNASASA [FS-154] as the sequence, how does the “furin cleavage Z-score” value (7.5 min) read?
Its value is 4.73 (active).

What about the “furin cleavage Z-score” value (15 min) of the same sequence?
Its value is 5.6 (active).

And the “furin cleavage Z-score” value (30 min)?
Its value is 6.55 (active).

Which results are given for CAHAYRHRRLAGNASASA [FS-1531]?
furin cleavage Z-score (7.5 min): 0.687 (inactive); furin cleavage Z-score (15 min): 2.16; furin cleavage Z-score (30 min): 3.53 (active)

CACTCGSSDLAGNASASA [HC722] was tested. Which “furin cleavage Z-score” value (7.5 min) did it give?
The value was -1.16 (inactive).

And the “furin cleavage Z-score” value (15 min)?
The value was -3.51 (inactive).

And the “furin cleavage Z-score” value (30 min)?
The value was -0.486 (inactive).

Which results are given for CAHAYRPGRRAGNASASA [FS-247]?
furin cleavage Z-score (7.5 min): -0.291 (inactive); furin cleavage Z-score (15 min): -0.643 (inactive); furin cleavage Z-score (30 min): 1.65

CAGIMHTRCHAGNASASA [HC1172] was tested. Which “furin cleavage Z-score” value (7.5 min) did it give?
The value was 1.75.

And the “furin cleavage Z-score” value (15 min)?
The value was 2.22.

What about the “furin cleavage Z-score” value (30 min) of the same sequence?
Its value is 0.438 (inactive).

Which results are given for CARASRAKRRAGNASASA [FS-1477]?
furin cleavage Z-score (7.5 min): 11.9 (active); furin cleavage Z-score (15 min): 12.4 (active); furin cleavage Z-score (30 min): 8.04 (active)

For CARASRSIRIAGNASASA [FS-2893], which “furin cleavage Z-score” value (7.5 min) is on record?
Its value is 3.6 (active).

What about the “furin cleavage Z-score” value (15 min) of the same sequence?
The value was 6.75 (active).

And the “furin cleavage Z-score” value (30 min)?
Its value is 7.27 (active).

CACPRRAKRRAGNASASA [FS-119] was tested. Which “furin cleavage Z-score” value (7.5 min) did it give?
The value was 4.82 (active).

And the “furin cleavage Z-score” value (15 min)?
The value was 4.82 (active).

What about the “furin cleavage Z-score” value (30 min) of the same sequence?
The value was 5.05 (active).

Which results are given for CARATRKIGIAGNASASA [FS-2132]?
furin cleavage Z-score (7.5 min): -0.496 (inactive); furin cleavage Z-score (15 min): -1.56 (inactive); furin cleavage Z-score (30 min): -0.101 (inactive)

With CARASRGGGGAGNASASA [FS-2891] as the sequence, how does the “furin cleavage Z-score” value (7.5 min) read?
Its value is -0.8 (inactive).

What about the “furin cleavage Z-score” value (15 min) of the same sequence?
Its value is -0.464 (inactive).

And the “furin cleavage Z-score” value (30 min)?
The value was -0.232 (inactive).

How did the “furin cleavage Z-score” value (7.5 min) turn out when CARASRNKRPAGNASASA [FS-1559] was run?
Its value is 0.256 (inactive).

And the “furin cleavage Z-score” value (15 min)?
The value was -0.194 (inactive).

And the “furin cleavage Z-score” value (30 min)?
Its value is 0.132 (inactive).

What does the source list for CAEVPCHKPSAGNASASA [HC2374]?
furin cleavage Z-score (7.5 min): 0.115 (inactive); furin cleavage Z-score (15 min): 1; furin cleavage Z-score (30 min): -0.202 (inactive)

Which results are given for CADFMEECSQAGNASASA [HC1807]?
furin cleavage Z-score (7.5 min): 0.00727 (inactive); furin cleavage Z-score (15 min): -0.301 (inactive); furin cleavage Z-score (30 min): -1.48 (inactive)

Which results are given for CAMCAVHPTLAGNASASA [HC599]?
furin cleavage Z-score (7.5 min): -1.6 (inactive); furin cleavage Z-score (15 min): -0.0857 (inactive); furin cleavage Z-score (30 min): -0.861 (inactive)

CAFYGKAIPLAGNASASA [HC848] was tested. Which “furin cleavage Z-score” value (7.5 min) did it give?
The value was 0.497 (inactive).

What about the “furin cleavage Z-score” value (15 min) of the same sequence?
Its value is -0.506 (inactive).

What about the “furin cleavage Z-score” value (30 min) of the same sequence?
The value was -2.2 (inactive).

Reference: the supplement of paper PMC3545927
